Results filed as inconclusive are left out. Activity calls are given as the source filed them. Unless noted, calls come from the whole dose curve.
How the values were obtained:
[1] = Nuclear factor erythroid 2-related factor 2/antioxidant responsive element (Nrf2/ARE) small molecule agonists: qHTS cell viability counter screen in human keratinocytes (AID 1919968; active = well fitted curve in the direction sought with a large enough effect in the repeat runs; an effect the other way counts as inactive or inconclusive; note: nearly all actives have a fitted effect of over 55% in size)
In short: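 In human HaCaT keratinocytes stably expressing an ARE-driven luciferase, compound exposure lasted 23 h at 37 C under 5% CO2. Viable cells are quantified with a protease-based fluorogenic reagent (CellTiter-Fluor) read 1 h after addition.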

[2] = Nuclear factor erythroid 2-related factor 2/antioxidant responsive element (Nrf2/ARE) small molecule agonists: luciferase reporter gene qHTS assay in human keratinocytes (AID 1919969); note: nearly all actives have a fitted effect of over 35% in size
[3] = molecular target: Gonadotropin-releasing hormone receptor (Homo sapiens) (UniProt P30968); test: Human gonadotropin-releasing hormone receptor (GnRHR) small molecule agonists, calcium flux assay in GnRHR-HEK293 cells (AID 1920063); note: nearly all actives have a fitted effect of over 35% in size
In short: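 Intracellular calcium rise is the read-out: engineered human GnRHR HEK293 cells, dye-loaded, are exposed to DMSO-dissolved compounds and fluorescence at Ex/Em 480/540 is tracked for 3 min.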

[4] = molecular target: KiSS-1 receptor (Homo sapiens) (UniProt Q969F8); test: Human kisspeptin (KISS1R) small molecule agonists, calcium flux assay in KISS1R-HEK293 cells (AID 1920064; active = well fitted curve in the direction sought with a large enough effect in the repeat runs; an effect the other way counts as inactive or inconclusive)
In short: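 Concentration-response testing used 15 concentrations in triplicate on human KISS1R-expressing HEK293 cells. Calcium-dependent fluorescence (Ex/Em 480/540) was followed kinetically for 3 min after compound transfer.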

[5] = G protein-coupled receptor (GPCR) small molecule agonists, calcium flux assay: HEK293 wild type cell line counter screen (AID 1920065)
In short: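 Fluorescence intensity signals activation. After overnight (18 h) culture and a 1 h calcium dye load at 37 C, compounds are added by pin tool and the plate read at 480/540 nm for 3 min in 1 s steps.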

[6] = p53 small molecule agonists, cell-based qHTS assay with human liver microsomes (AID 1963577);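 note: p53 response element beta-lactamase reporter cells with liver microsomes plus NADPH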
In short: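 p53RE-bla cells; 5 h settle, 37 C/5% CO2; cpd + HLM 0.5 mg/mL + NADPH 0.5 mg/mL (final); 16 h 37 C; LiveBLAzer 2 h RT dark; fluorescence readout.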

[7] = p53 small molecule agonists, cell-based qHTS assay with rat liver microsomes (AID 1963578)
In short: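 Rat liver microsome activation: microsomes 0.5 mg/mL, NADPH 0.5 mg/mL final; p53RE-bla cells, 16 h 37 C; LiveBLAzer readout, 2 h RT dark.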

[8] = p53 small molecule agonists, cell-based qHTS assay with human liver microsomes: qHTS cell viability counter screen (AID 1963579); note: nearly all actives have a fitted effect of over 45% in size
In short: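 Luminescent CellTiter-Glo read-out, 30 min at room temperature, gauged cytotoxicity in p53RE-bla cells exposed 16 h at 37 C to DMSO-dissolved compounds with metabolic activation by human liver microsomes and NADPH, each 0.5 mg/mL final.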

[9] = p53 small molecule agonists, cell-based qHTS assay with rat liver microsomes: qHTS cell viability counter screen (AID 1963580); note: nearly all actives have a fitted effect of over 45% in size
In short: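 Counter screen for cytotoxicity under metabolic activation: rat liver microsomes and NADPH, 0.5 mg/mL final each, added with compounds to p53RE-bla HCT-116 cells; 16 h at 37 C, then ATP luminescence read.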

[10] = p53 small molecule agonists, cell-based qHTS assay: qHTS cell viability counter screen (AID 1963581); note: nearly all actives have a fitted effect of over 45% in size
In short: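 Luminescence from CellTiter-Glo, reflecting ATP content, serves as the cytotoxicity measure; it is taken after the 2 h reporter substrate step in HCT-116 p53RE-bla cells dosed for 16 h at 37 C.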

[11] = molecular target: 5-hydroxytryptamine receptor 2A (Homo sapiens) (UniProt P28223); test: 5-hydroxytryptamine receptor 2A (HTR2A) small molecule antagonists, cell-based qHTS assay (AID 1963586); note: nearly all actives have a fitted effect of over 45% in size
In short: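 CHO cells stably expressing human HTR2A were plated for 18 h at 37 C, then loaded with calcium dye for 1 h. Compounds were preincubated 5 min at room temperature before DOI (4 nM solution) was added. Kinetic fluorescence was read for 3 min.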

[12] = molecular target: Muscarinic acetylcholine receptor M1 (Homo sapiens) (UniProt P11229); test: Cholinergic receptor muscarinic 1 (CHRM1) small molecule antagonists, cell-based qHTS assay (AID 1963588); note: nearly all actives have a fitted effect of over 40% in size
In short: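 Compounds were tested at 15 concentrations in three independent runs. Dye-loaded CHRM1-CHO cells were exposed 5 min at room temperature before stimulation by acetylcholine added at 50nM. Intracellular calcium was read kinetically on FDSS for 3 min.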

[13] = molecular target: Muscarinic acetylcholine receptor M1 (Homo sapiens) (UniProt P11229); test: Cholinergic receptor muscarinic 1 (CHRM1) small molecule agonists, cell-based qHTS assay (AID 1963589); note: nearly all actives have a fitted effect of over 35% in size
In short: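 Fluorescent calcium dye reports M1 activation in stably transfected CHO cells. Compounds, 15 concentrations, added after 1 h dye loading at 37 C; kinetic reading at 1 sec intervals.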

[14] = cAMP Responsive Elements (CRE) small molecule agonists, cell-based qHTS assay (AID 1963590)
In short: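 Compound exposure lasted 3 h at 37 C/5% CO2 in CRE-bla HEK 293T cells grown in assay medium with 10% dialyzed FBS and 25 mM HEPES. Reporter signal came from LiveBLAzer B/G FRET substrate, 2 h, room temperature.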

[15] = cAMP Responsive Elements (CRE) small molecule antagonists, cell-based qHTS assay (AID 1963591; active = well fitted inhibition curve with a large enough effect in the signal ratio in the repeat runs, not every such curve was filed as active; the % refers to the signal ratio)
In short: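 Stimulation used NKH477 at a final 0.25 uM for 3 h in compound-treated CRE-bla HEK293T cells, seeded 18 h beforehand. Reporter activity was measured with LiveBLAzer B/G FRET substrate after 2 h at room temperature.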

[16] = molecular target: Beta-2 adrenergic receptor (Homo sapiens) (UniProt P07550); test: Adrenergic beta2 receptor (ADRB2) small molecule agonists, cell-based qHTS assay (AID 1963593);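 note: CHO cells stably overexpressing human ADRB2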
In short: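 CHO cells stably over-expressing ADRB2 were plated overnight at 37C, then dosed with compounds plus a stimulation mix containing 100uM IBMX and 25uM Ro-20-1724 for 0.5hr at room temperature. cAMP was measured by HTRF competition, 1hr.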

[17] = molecular target: D(2) dopamine receptor (Homo sapiens) (UniProt P14416); test: Dopamine D2 receptor (DRD2) small molecule agonists, cell-based qHTS assay (AID 1963594); note: nearly all actives have a fitted effect of over 35% in size
In short: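 HEK293 cells stably expressing DRD2 were cultured 24 h at 37 C, then given Ro20-1724 (0.1 mM final) and compounds for 10 min at room temperature. NKH477 (200nM) was then added for 30 min. cAMP was read by HTRF.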

[18] = molecular target: D(2) dopamine receptor (Homo sapiens) (UniProt P14416); test: Dopamine D2 receptor (DRD2) small molecule antagonists, cell-based qHTS assay (AID 1963595; active = well fitted inhibition curve with a large enough effect in the signal ratio in the repeat runs, with a control signal flat; the % refers to the signal ratio)
In short: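 HEK293 cells stably expressing DRD2, preincubated with 0.1 mM Ro20-1724 and compounds 10 min, were stimulated with 200 nM NKH477 plus 12 nM quinpirole for 30 min at room temperature; cAMP measured by HTRF (665/620 nm).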

[19] = molecular target: 5-hydroxytryptamine receptor 2A (Homo sapiens) (UniProt P28223); test: 5-hydroxytryptamine receptor 2A (HTR2A) small molecule agonists, cell-based qHTS assay (AID 1963587); note: nearly all actives have a fitted effect of over 30% in size
In short: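 HTR2A-CHO cells, plated 18 h at 37 C/5% CO2, dye-loaded 1 h at 37 C; compounds in DMSO added by pin tool (agonist mode). Intracellular calcium flux read as kinetic fluorescence on FDSS over 2 min at 1 s intervals.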

[20] = molecular target: Beta-2 adrenergic receptor (Homo sapiens) (UniProt P07550); test: Adrenergic beta2 receptor (ADRB2) small molecule antagonists, cell-based qHTS assay (AID 1963592); note: series mostly up to about 92 µM; nearly all actives have a fitted effect of over 50% in size
In short: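 Assay format: CHO-ADRB2 cells, 18-20hr seeding at 37C/5% CO2, then compound plus 1nM isoproterenol agonist mix for 0.5hr RT. Homogeneous time-resolved fluorescence cAMP detection after 1hr, expressed as 665/615 nm ratio.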

Measured: Potency

Chain of Gonadotropin-releasing hormone receptor (Homo sapiens) (P30968 whole entry, looked up): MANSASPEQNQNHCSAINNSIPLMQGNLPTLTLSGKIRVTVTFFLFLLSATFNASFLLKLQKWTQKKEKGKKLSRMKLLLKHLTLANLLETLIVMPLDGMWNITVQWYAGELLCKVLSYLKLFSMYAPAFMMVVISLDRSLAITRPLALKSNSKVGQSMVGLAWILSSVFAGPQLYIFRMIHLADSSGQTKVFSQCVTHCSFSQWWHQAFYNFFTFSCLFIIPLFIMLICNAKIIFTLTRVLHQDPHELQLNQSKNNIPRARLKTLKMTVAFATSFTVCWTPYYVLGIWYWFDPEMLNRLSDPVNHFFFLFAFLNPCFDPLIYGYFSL
Chain of D(2) dopamine receptor (Homo sapiens) (P14416 whole entry, looked up): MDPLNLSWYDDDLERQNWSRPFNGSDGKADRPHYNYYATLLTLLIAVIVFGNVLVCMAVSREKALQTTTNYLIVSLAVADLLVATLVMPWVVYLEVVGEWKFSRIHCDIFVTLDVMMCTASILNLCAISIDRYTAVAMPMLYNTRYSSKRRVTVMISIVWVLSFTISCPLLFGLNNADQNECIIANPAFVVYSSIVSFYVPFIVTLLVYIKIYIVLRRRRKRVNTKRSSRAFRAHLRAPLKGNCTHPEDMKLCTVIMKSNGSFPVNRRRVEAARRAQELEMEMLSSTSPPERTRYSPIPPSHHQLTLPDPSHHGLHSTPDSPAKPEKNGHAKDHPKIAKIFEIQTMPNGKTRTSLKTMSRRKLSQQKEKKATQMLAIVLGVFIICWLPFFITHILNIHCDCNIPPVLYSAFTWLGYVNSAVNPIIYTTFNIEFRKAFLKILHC
Chain of Beta-2 adrenergic receptor (Homo sapiens) (P07550 whole entry, looked up): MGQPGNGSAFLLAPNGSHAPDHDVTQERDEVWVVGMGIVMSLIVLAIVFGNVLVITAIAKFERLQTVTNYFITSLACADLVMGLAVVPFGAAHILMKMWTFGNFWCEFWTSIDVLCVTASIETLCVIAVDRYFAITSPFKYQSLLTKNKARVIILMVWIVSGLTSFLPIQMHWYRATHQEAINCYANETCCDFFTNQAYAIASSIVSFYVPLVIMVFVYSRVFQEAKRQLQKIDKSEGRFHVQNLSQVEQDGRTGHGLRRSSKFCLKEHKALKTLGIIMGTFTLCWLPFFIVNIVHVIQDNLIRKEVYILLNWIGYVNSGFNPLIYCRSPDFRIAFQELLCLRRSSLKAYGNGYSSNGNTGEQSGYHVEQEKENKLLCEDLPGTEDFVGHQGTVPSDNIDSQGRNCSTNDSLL
Chain of Muscarinic acetylcholine receptor M1 (Homo sapiens) (P11229 whole entry, looked up): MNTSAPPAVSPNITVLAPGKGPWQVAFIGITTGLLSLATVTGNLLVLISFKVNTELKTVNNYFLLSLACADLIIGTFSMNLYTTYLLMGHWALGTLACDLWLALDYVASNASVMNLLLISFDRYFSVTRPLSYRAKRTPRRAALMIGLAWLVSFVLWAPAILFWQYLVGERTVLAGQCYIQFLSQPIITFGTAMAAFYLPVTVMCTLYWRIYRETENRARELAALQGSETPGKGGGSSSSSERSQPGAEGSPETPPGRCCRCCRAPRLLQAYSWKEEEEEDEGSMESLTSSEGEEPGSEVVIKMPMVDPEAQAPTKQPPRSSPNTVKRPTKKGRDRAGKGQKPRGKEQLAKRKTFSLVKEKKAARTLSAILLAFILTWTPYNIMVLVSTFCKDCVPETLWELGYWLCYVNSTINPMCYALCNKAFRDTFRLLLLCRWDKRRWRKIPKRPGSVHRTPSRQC
Chain of 5-hydroxytryptamine receptor 2A (Homo sapiens) (P28223 whole entry, looked up): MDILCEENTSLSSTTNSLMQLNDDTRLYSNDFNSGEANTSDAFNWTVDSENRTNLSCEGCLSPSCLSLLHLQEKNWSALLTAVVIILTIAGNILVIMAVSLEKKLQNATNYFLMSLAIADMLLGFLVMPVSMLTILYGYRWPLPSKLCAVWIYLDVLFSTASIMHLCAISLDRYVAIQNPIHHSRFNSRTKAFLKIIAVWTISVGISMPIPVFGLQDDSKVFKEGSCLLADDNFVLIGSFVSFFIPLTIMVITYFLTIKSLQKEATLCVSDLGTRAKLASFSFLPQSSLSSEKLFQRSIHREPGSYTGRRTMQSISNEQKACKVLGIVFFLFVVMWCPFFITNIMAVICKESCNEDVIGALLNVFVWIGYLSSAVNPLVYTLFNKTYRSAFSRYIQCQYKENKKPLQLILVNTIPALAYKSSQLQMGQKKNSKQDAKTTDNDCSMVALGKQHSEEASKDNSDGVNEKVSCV
Chain of KiSS-1 receptor (Homo sapiens) (Q969F8 whole entry, looked up): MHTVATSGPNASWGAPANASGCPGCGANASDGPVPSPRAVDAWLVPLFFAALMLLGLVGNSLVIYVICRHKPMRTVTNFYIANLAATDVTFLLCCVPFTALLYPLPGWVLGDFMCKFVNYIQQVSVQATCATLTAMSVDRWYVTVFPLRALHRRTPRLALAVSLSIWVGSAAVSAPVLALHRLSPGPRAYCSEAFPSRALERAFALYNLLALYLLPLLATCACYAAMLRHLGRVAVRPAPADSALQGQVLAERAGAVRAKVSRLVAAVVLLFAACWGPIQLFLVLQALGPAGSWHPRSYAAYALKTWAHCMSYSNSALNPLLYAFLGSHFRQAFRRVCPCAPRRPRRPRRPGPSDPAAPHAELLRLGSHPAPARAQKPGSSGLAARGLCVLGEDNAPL

O=S(=O)(O)c1cccc2c(S(=O)(=O)O)cccc12
not listed: [19] | [20]
inactive: all other assays above

O=C(O)c1ccc(CO)o1
not listed: [11]
inactive: all other assays above

CC(C)CCCCCCCCCCCCCCC(=O)O
not listed: [19]
inactive: all other assays above

CC(=O)OCC1=C(C(=O)O)N2C(=O)[C@@H](NC(=O)Cc3cccs3)[C@H]2SC1
not listed: [19]
inactive: all other assays above
